Only some compounds are listed: those with a hit (about 27% of all), similar ones and a draw of the others.
CYP2C19 inhib: blocks human cytochrome P450 2C19. AID 778. CYP2C19 Supersomes, luciferin-H EGE luminescence, 30 min. P33261. actives 21% (n = 96,000). inhibition, % at 5 µM;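 active = CYP2C19 inhibition above a set limit at 5 µM in the primary screen, cut at about 50% in these data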
CYP2C9 act: increases human cytochrome P450 2C9 activity. activation factor at 5 µM. recombinant CYP2C9, luciferin-H conversion, luminescence; active compounds read high; factor 1 = untreated enzyme, 0 = blocked. AID 1024. actives 1.4% (n = 96,000). P11712;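 active = activation factor of 2 or more for CYP2C9 at a 5 µM dose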
Target sequence (P11712 whole entry, looked up): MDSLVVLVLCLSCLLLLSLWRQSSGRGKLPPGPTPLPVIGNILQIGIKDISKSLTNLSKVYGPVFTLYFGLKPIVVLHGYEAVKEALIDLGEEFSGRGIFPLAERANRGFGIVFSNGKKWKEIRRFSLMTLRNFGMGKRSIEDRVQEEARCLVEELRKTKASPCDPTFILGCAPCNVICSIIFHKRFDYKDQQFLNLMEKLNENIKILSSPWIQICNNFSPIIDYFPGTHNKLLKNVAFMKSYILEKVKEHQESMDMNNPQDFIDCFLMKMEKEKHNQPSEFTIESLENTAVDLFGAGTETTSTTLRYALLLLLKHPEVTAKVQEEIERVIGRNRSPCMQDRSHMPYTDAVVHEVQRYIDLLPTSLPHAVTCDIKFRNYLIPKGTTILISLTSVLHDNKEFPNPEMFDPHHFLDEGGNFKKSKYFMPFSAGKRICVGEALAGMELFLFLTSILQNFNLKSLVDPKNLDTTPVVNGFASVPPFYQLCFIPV
PTK2B oligo ant: Pyk2 (human) oligomerization antagonism; AID 1347419; actives 0.83% (n = 99,000); z-score (the deposit names both 25 µM and 10 µM); Q293 cells, Pyk2 FERM NanoBiT luminescence; active compounds read low; Q14289;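 active = Z-score of -3 or lower, scaled per plate to the spread of control and sample wells; inactive = z-score above -3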;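 note: negative z-score means lost luminescence so less FERM oligomerization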
Cav32 inh: inhibitors of human Cav3.2 T-type calcium channel | Cav3.2-expressing cells, Fluo-4 calcium fluorescence FDSS; active compounds read low | B-score at 10 µM | AID 449739 | O95180 | actives 4% (n = 100,000);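 active = single-dose well whose peak fluorescence ratio is a statistical outlier from its plate by either plate-standardised score or position-corrected B-score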
CYP2C19 activ: increases human CYP2C19 enzyme activity; activation factor at 5 µM; 96,000 tested, under 10 active; P33261; recombinant CYP2C19, luciferin-H EGE luminescence; active compounds read high; 0 = fully inhibited enzyme, 1 = untreated enzyme; AID 1025;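 active = activation factor of at least 2 at 5 µM in the primary screen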
CYP2C9 inh: human CYP2C9 inhibition | inhibition, % at 5 µM | CYP2C9 Supersomes, luciferin-H conversion, luminescence | P11712 | AID 777 | actives 20% (n = 96,000);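 active = blocking of liver enzyme CYP2C9 beyond about 50% at 5 µM, limit read from the data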
Hits are given with their value.

Results for CC(C)c1ccc2c(c1)C(=O)NC(C)(C)C2 ?
CYP2C19 inhib: inactive; CYP2C9 act: inactive; Cav32 inh: inactive; CYP2C19 activ: inactive; CYP2C9 inh: inactive

How did O=C(NS(=O)(=O)c1ccccc1)c1ccccc1O do in these assays?
CYP2C19 inhib: inactive; CYP2C9 act: inactive; PTK2B oligo ant: inactive; CYP2C19 activ: inactive; CYP2C9 inh: 89

What do the screens show for `CSc1ccccc1NC(=O)CN(C1CCCCC1)S(C)(=O)=O`?
CYP2C19 inhib: 92.9; CYP2C9 act: inactive; PTK2B oligo ant: inactive; Cav32 inh: inactive; CYP2C19 activ: inactive; CYP2C9 inh: 90.0

Results for COC(=O)C(O)(NC(=O)NC(C)=O)C(F)(F)F (centres undefined) ?
CYP2C19 inhib: inactive; CYP2C9 act: inactive; PTK2B oligo ant: inactive; Cav32 inh: inactive; CYP2C19 activ: inactive; CYP2C9 inh: inactive

Results for COc1ccccc1C(=O)Nc1ccc(S(=O)(=O)N2CCCC2)cc1 ?
CYP2C19 inhib: inactive; CYP2C9 act: inactive; PTK2B oligo ant: inactive; Cav32 inh: inactive; CYP2C19 activ: inactive; CYP2C9 inh: inactive

What do the screens show for `Cn1c(=O)c2c(nc(N3CCN(Cc4ccccc4)CC3)n2CCCc2ccccc2)n(C)c1=O`?
CYP2C19 inhib: 68.1; CYP2C9 act: inactive; PTK2B oligo ant: inactive; Cav32 inh: inactive; CYP2C19 activ: inactive; CYP2C9 inh: inactive

What do the screens show for `COc1ccc(CCNS(=O)(=O)c2ccc3c(c2)OCCO3)cc1`?
CYP2C19 inhib: 76; CYP2C9 act: inactive; PTK2B oligo ant: inactive; Cav32 inh: inactive; CYP2C19 activ: inactive; CYP2C9 inh: inactive

How did C/C(N)=C(/C#N)C(=O)CSc1nc(C2CCCCC2)n(-c2ccccc2)n1 do in these assays?
CYP2C19 inhib: inactive; CYP2C9 act: inactive; PTK2B oligo ant: inactive; Cav32 inh: -5.1; CYP2C19 activ: inactive; CYP2C9 inh: 77

What do the screens show for `O=C1CC(c2ccccc2)NC(=O)N1` (centres undefined)?
CYP2C19 inhib: inactive; CYP2C9 act: inactive; PTK2B oligo ant: inactive; Cav32 inh: inactive; CYP2C19 activ: inactive; CYP2C9 inh: inactive

How did O=S(=O)(c1ccc(Cl)s1)N1CCN(C/C=C/c2ccccc2)CC1 do in these assays?
CYP2C19 inhib: 77.7; CYP2C9 act: inactive; PTK2B oligo ant: inactive; Cav32 inh: inactive; CYP2C19 activ: inactive; CYP2C9 inh: 79.6

Results for O=C(CN(Cc1ccccc1F)S(=O)(=O)c1ccc(Cl)cc1)NCCCO ?
CYP2C19 inhib: 54; CYP2C9 act: inactive; Cav32 inh: inactive; CYP2C19 activ: inactive; CYP2C9 inh: inactive

What do the screens show for `CCOP(=O)(c1ccc(N(C)C)cc1)C(O)c1ccccc1` (centres undefined)?
CYP2C19 inhib: inactive; CYP2C9 act: inactive; PTK2B oligo ant: inactive; Cav32 inh: inactive; CYP2C19 activ: inactive; CYP2C9 inh: inactive

How did c1ccc2c(c1)CCN(c1nc3cc4c(cc3s1)OCCO4)C2 do in these assays?
CYP2C19 inhib: inactive; CYP2C9 act: inactive; PTK2B oligo ant: inactive; Cav32 inh: inactive; CYP2C19 activ: inactive; CYP2C9 inh: inactive

What do the screens show for `CCc1ccc(OCc2ccc(C(=O)NCc3ccccn3)o2)cc1`?
CYP2C19 inhib: 71; CYP2C9 act: inactive; PTK2B oligo ant: inactive; Cav32 inh: -3.9; CYP2C19 activ: inactive; CYP2C9 inh: 55

Results for Cc1nc(SCC(=O)N2c3ccccc3Sc3ccccc32)n[nH]1 ?
CYP2C19 inhib: 60; CYP2C9 act: inactive; PTK2B oligo ant: inactive; Cav32 inh: inactive; CYP2C19 activ: inactive; CYP2C9 inh: inactive

What do the screens show for `COC(=O)c1cc(CN2CCN(c3ccccc3C)CC2)ccc1O`?
CYP2C19 inhib: inactive; CYP2C9 act: inactive; PTK2B oligo ant: inactive; Cav32 inh: inactive; CYP2C19 activ: inactive; CYP2C9 inh: 50.8

Results for CCOc1ccccc1C(=O)N(CCC(=O)OC)c1ccccn1 ?
CYP2C19 inhib: 53; CYP2C9 act: inactive; PTK2B oligo ant: inactive; Cav32 inh: inactive; CYP2C19 activ: inactive; CYP2C9 inh: inactive

What do the screens show for `COc1ccc2c(c1OC)C(=O)N1N=C(c3ccc(O)cc3)CC21` (centres undefined)?
CYP2C19 inhib: inactive; CYP2C9 act: 2.4; PTK2B oligo ant: inactive; Cav32 inh: inactive; CYP2C19 activ: inactive; CYP2C9 inh: inactive

Results for Cc1cccc(NC(=O)C2CCCN2S(=O)(=O)c2cccc3cccnc23)c1 (centres undefined) ?
CYP2C19 inhib: inactive; CYP2C9 act: inactive; Cav32 inh: inactive; CYP2C19 activ: inactive; CYP2C9 inh: 70

How did CCn1cc(C(=O)OCC(=O)Nc2cccc(S(=O)(=O)N3CCOCC3)c2)c(=O)c2ccc(C)nc21 do in these assays?
CYP2C19 inhib: inactive; CYP2C9 act: inactive; PTK2B oligo ant: inactive; Cav32 inh: inactive; CYP2C19 activ: inactive; CYP2C9 inh: 67.1

What do the screens show for `Cc1ccccc1N=C1NC(=O)CS1`?
CYP2C19 inhib: inactive; CYP2C9 act: inactive; PTK2B oligo ant: inactive; Cav32 inh: inactive; CYP2C19 activ: inactive; CYP2C9 inh: inactive

How did CC(C)C(CCN1C(=O)CCC1=O)C1CCOC(C)(C)C1 (centres undefined) do in these assays?
CYP2C19 inhib: inactive; CYP2C9 act: inactive; PTK2B oligo ant: inactive; Cav32 inh: inactive; CYP2C19 activ: inactive; CYP2C9 inh: inactive

How did CCCn1c(SCC(=O)NC2CCCCC2C)n[nH]c1=O (centres undefined) do in these assays?
CYP2C19 inhib: inactive; CYP2C9 act: inactive; PTK2B oligo ant: inactive; Cav32 inh: inactive; CYP2C19 activ: inactive; CYP2C9 inh: inactive

What do the screens show for `Cc1ccc(-c2nn(-c3cc(Cl)ccc3[N+](=O)[O-])c(=O)c3ccccc23)cc1C`?
CYP2C19 inhib: inactive; CYP2C9 act: inactive; PTK2B oligo ant: inactive; Cav32 inh: -4.6; CYP2C19 activ: inactive; CYP2C9 inh: inactive

How did COC(=O)c1ccc(C2/C(=C(/O)c3ccc(OC)cc3)C(=O)C(=O)N2c2cc(C)on2)cc1 (centres undefined) do in these assays?
CYP2C19 inhib: inactive; CYP2C9 act: inactive; PTK2B oligo ant: inactive; Cav32 inh: inactive; CYP2C19 activ: inactive; CYP2C9 inh: inactive

Results for COc1cc(OC)c(S(=O)(=O)N2CCCCC2)cc1S(=O)(=O)N1CCCCC1 ?
CYP2C19 inhib: 64.0; CYP2C9 act: inactive; PTK2B oligo ant: inactive; Cav32 inh: inactive; CYP2C19 activ: inactive; CYP2C9 inh: inactive

How did COc1nc(N2CCOCC2)nc(-n2cccc2)n1 do in these assays?
CYP2C19 inhib: inactive; CYP2C9 act: inactive; PTK2B oligo ant: inactive; Cav32 inh: inactive; CYP2C19 activ: inactive; CYP2C9 inh: inactive

How did CCOC(=O)c1oc2cc(O)ccc2c(=O)c1-c1ccc(OC)cc1 do in these assays?
CYP2C19 inhib: inactive; CYP2C9 act: inactive; PTK2B oligo ant: inactive; Cav32 inh: inactive; CYP2C19 activ: inactive; CYP2C9 inh: inactive

What do the screens show for `CCC(C)(C)n1nnnc1CN1CCN(c2nc3cc(OC)ccc3cc2C#N)CC1`?
CYP2C19 inhib: inactive; CYP2C9 act: inactive; PTK2B oligo ant: inactive; Cav32 inh: inactive; CYP2C19 activ: inactive; CYP2C9 inh: inactive

Compound activity (PubChem BioAssay)
